Measured values published in the supplement of paper PMC6555819.

Experiments:
Assay in all cases: PBM binding z-score (relative to random genomic background probes); higher = stronger binding; sequences stand for … in GC…GCGATTGACAGCGTAGAATGAAGG
[1] = system: FXR:RXRa (NR concentration 270 nM, RXRa partner concentration 90 nM)
How it was run: (§1)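 Binding buffer was PBS pH 7.4 with 2% milk, 0.02% Triton X-100, 1 mM DTT, 0.2 mg/mL BSA and 0.4 mg/ml salmon testes DNA. In it, ligand-free nuclear receptor dimers were incubated 1 h on custom Agilent 4×180K protein-binding microarrays carrying double-stranded probes. Antibodies against each partner (one per run) detected binding, and z-scores were calculated against random background probes after regression normalization of scanned fluorescence.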

[2] = system: LXRa:RXRa (NR concentration 270 nM, RXRa partner concentration 90 nM)
How it was run: as §1

[3] = system: LXRa homodimer (NR concentration 270 nM)
How it was run: as §1

[4] = system: LXRb:RXRa (NR concentration 270 nM, RXRa partner concentration 90 nM)
How it was run: as §1

[5] = system: LXRb homodimer (NR concentration 270 nM)
How it was run: as §1

[6] = system: PPARa:RXRa (NR concentration 270 nM, RXRa partner concentration 90 nM)
How it was run: as §1

[7] = system: PPARg:RXRa (NR concentration 180 nM, RXRa partner concentration 90 nM)
How it was run: as §1

[8] = system: PPARg:RXRa 270nM:90nM, anti-RXR (NR concentration 270 nM, RXRa partner concentration 90 nM)
How it was run: as §1

[9] = system: PPARg:RXRa 30nM:10nM, anti-RXR (NR concentration 30 nM, RXRa partner concentration 10 nM)
How it was run: as §1

[10] = system: PPARg:RXRa 90nM:30nM, anti-RXR (NR concentration 90 nM, RXRa partner concentration 30 nM)
How it was run: as §1

[11] = system: PPARg:RXRa DBDmut IVT, anti-RXR (DBD mutation: RXRa K156A/R161A, NR concentration 270 nM, RXRa partner concentration 90 nM)
How it was run: as §1

[12] = system: PPARg:RXRa IVT, anti-PPARg (NR concentration 270 nM, RXRa partner concentration 90 nM)
How it was run: as §1

[13] = system: PPARg DBDmut:RXRa IVT, anti-PPARg (DBD mutation: PPARg1 K132A/R137A, NR concentration 270 nM, RXRa partner concentration 90 nM)
How it was run: as §1

[14] = system: PPARg DBDmut IVT, anti-PPARg (DBD mutation: PPARg1 K132A/R137A, NR concentration 270 nM)
How it was run: as §1

[15] = system: PPARg homodimer (NR concentration 180 nM)
How it was run: as §1

[16] = system: PXR:RXRa (NR concentration 270 nM, RXRa partner concentration 90 nM)
How it was run: as §1

[17] = system: PXR homodimer (NR concentration 270 nM)
How it was run: as §1

[18] = system: RARa:RXR (NR concentration 270 nM, RXRa partner concentration 90 nM)
How it was run: as §1

[19] = system: RARa homodimer (NR concentration 270 nM)
How it was run: as §1

[20] = system: RARb:RXRa (NR concentration 270 nM, RXRa partner concentration 90 nM)
How it was run: as §1

Sequence	PBM binding z-score [1]	PBM binding z-score [2]	PBM binding z-score [3]	PBM binding z-score [4]	PBM binding z-score [5]	PBM binding z-score [6]	PBM binding z-score [7]	PBM binding z-score [8]	PBM binding z-score [9]	PBM binding z-score [10]	PBM binding z-score [11]	PBM binding z-score [12]	PBM binding z-score [13]	PBM binding z-score [14]	PBM binding z-score [15]	PBM binding z-score [16]	PBM binding z-score [17]	PBM binding z-score [18]	PBM binding z-score [19]	PBM binding z-score [20]
AGTCAAAGTTCACTAGGTCACGTAAGATTCAGCT	6.19	6.11	5.68	4.32	1.45	6.04	9.33	7.67	4.81	7.31	5.56	6.73	1.41	1.03	4.02	5.52	3.91	5.75	1.46	5.27
ATCTCTACGTAAAAGTTCAGTGAATCCCGAGGAT	0.535	1.12	1.27	0.881	1.33	0.835	0.595	1.55	0.654	1.25	-0.177	0.157	1.69	2.47	0.954	1.69	1.8	0.802	1.16	2.35
TCATATAGGTAAACAGGTAAAAGTCCGTAAGTTA	1.11	1.14	0.519	0.863	0.214	1.98	2.49	3.29	4.26	3.85	4.45	3.81	1.35	1.75	0.996	0.894	0.723	1.14	1.5	0.628
ATACCAAGGTGATCGTGAGGTCGTTAATACTAAC	1.59	1.12	0.651	1.37	-0.102	1.55	0.445	0.146	-0.147	0.0284	0.582	1.08	0.575	0.441	1.01	3.26	1.7	2.15	0.0918	1.44
CTCGAAAGGTCGTGCTCAGGTGACTATACCAAAC	5.25	3.88	0.561	3.69	0.323	4.97	2.84	3.95	1.46	2.76	1.01	2.13	-0.324	0.674	1.85	3.67	0.399	4.75	0.319	4
TCATATAGTTAATACAGGTGAAAGTCGGCATCTA	1.36	1.88	0.641	1.3	0.448	1.8	1.13	2.41	4.54	3.7	2.82	1.74	1.53	1.48	1.32	1.05	0.721	1.59	2.34	0.914
CGAACTAGGTCAGAACAGGTCAGTGAAGGATGAT	2.92	2.65	0.47	1.69	-0.091	3.73	5.27	4.8	1.67	4.11	7.05	7.16	1.14	1.73	1.66	3.32	0.18	2.3	0.424	3.57
GCTTATAGGTAATACAAGGTGAAAGTCCGATTGT	0.773	2.61	0.251	0.934	-0.275	1.5	0.93	1.22	0.379	0.916	3.24	2.78	1	1.03	0.685	0.829	0.193	1.93	1.06	0.613
TTACCAAGGTGAGCTGAGGTCGTTGACCCAACTC	2.54	2.48	-0.484	1.43	-0.784	2.06	0.441	0.96	-0.036	0.348	0.928	2.03	0.277	-0.41	0.266	5.01	0.193	2.57	-0.539	1.91
AATACAGGGTCATAGTAGGCCAGAGTACGCACAG	7.09	6.14	2.31	4.62	1.5	5.82	6.42	5.33	2.62	4.34	2.62	4.56	1.47	2.3	2.67	4.36	0.689	4.7	0.787	4.05
ACCTCTAGGTAAGACTCAGTTCAGTGAAGAACGC	-0.0705	-0.143	-0.072	-0.301	0.0183	-0.0817	0.0418	0.031	-0.00405	-0.257	1.32	0.243	-0.124	-0.421	0.121	0.405	0.515	0.112	-0.37	-0.0918
CCTACTGGGCCAAAAAGGTCATTGAAGCCGATAA	3.74	4.35	2.77	4.22	0.158	4.79	3.38	4.24	1.31	3.47	3.62	3.97	-0.352	-0.851	3.29	4.73	3.09	5.39	1.5	4.06
TCTTTTAGATCAACAGGAGGTTAAGAAAGATCGA	1.27	1.43	0.248	1.57	0.898	1.55	0.2	2.27	3.57	3.17	2.11	0.854	1.33	1.69	0.914	1.3	0.393	1.6	0.513	0.952
CCTAGTTGGTCAGGAGATCACACACCGGATATGA	0.118	0.263	0.478	0.0659	0.414	0.215	1.01	0.651	0.236	0.432	0.463	0.766	0.576	0.266	1.26	0.215	0.728	0.415	1.34	0.518
